The results in this text go back to paper PMC11006913.

What all share (test): PBM; 200 nM protein, PBS
Conditions in all cases: dsDNA, one strand shown

Experiment [1] has as its target T1, VENTX (Homo sapiens, UniProt O95231 78-163, R121Q).
T1 sequence: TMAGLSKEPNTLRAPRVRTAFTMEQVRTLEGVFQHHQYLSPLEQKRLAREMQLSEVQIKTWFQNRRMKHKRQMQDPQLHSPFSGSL

For experiment [2], the target named is T2, VENTX (Homo sapiens, UniProt O95231 78-163).
T2 sequence: T1 sequence with Q44R

Experiment [3] addresses HOXA7 (Homo sapiens, UniProt P31268 116-202).
In experiment [4] the target is T3, VENTX (Homo sapiens, UniProt O95231 78-163, Y115F).
T3 sequence: T1 sequence with Y38F, Q44R

Experiment [5] addresses HOXA7 (Homo sapiens, UniProt P31268 116-202, W177C).
Experiment [6] concerns the target HOXA2 (Homo sapiens, UniProt O43364 129-215, R185T).
The target in experiment [7] is ALX1 (Homo sapiens, UniProt Q15699 118-204, L144V).
In experiment [8] the target is ALX3 (Homo sapiens, UniProt O95076 139-225, N203Q).
For a further experiment, the target named is PITX2 (Homo sapiens, UniProt Q99697 72-157).
For experiment [9], the target named is HOXA2 (Homo sapiens, UniProt O43364 129-215, R185K).
The target of experiment [10] is ALX1 (Homo sapiens, UniProt Q15699 118-204, L144R).
Experiment [11] deals with ALX3 (Homo sapiens, UniProt O95076 139-225).
Experiment [12] addresses ALX3 (Homo sapiens, UniProt O95076 139-225, L168Q).
In experiment [13] the target is ALX3 (Homo sapiens, UniProt O95076 139-225, L168V).
For experiment [14], the target named is HOXA2 (Homo sapiens, UniProt O43364 129-215, Y150S).
Experiment [15] addresses NKX3-2 (Homo sapiens, UniProt P78367 192-278, P234S).
The target in experiment [16] is ALX1 (Homo sapiens, UniProt Q15699 118-204).
Experiment [17] deals with ALX3 (Homo sapiens, UniProt O95076 139-225, N203S).
Experiment [18] concerns the target HOXA2 (Homo sapiens, UniProt O43364 129-215).
Experiment [19] deals with NKX3-2 (Homo sapiens, UniProt P78367 192-278).
Experiment [20] concerns the target HOXB6 (Homo sapiens, UniProt P17509 132-218, K202E).
The target in experiment [21] is VAX1 (Homo sapiens, UniProt Q5SQQ9 86-172).
The target in experiment [22] is VAX1 (Homo sapiens, UniProt Q5SQQ9 86-172, T142I).
For experiment [23], the target named is VAX1 (Homo sapiens, UniProt Q5SQQ9 86-172, K157R).
Experiment [24] has as its target HOXB6 (Homo sapiens, UniProt P17509 132-218).
The target of experiment [25] is T4, PAX4 (Homo sapiens, UniProt O43316 9-242, R200K).
T4 sequence: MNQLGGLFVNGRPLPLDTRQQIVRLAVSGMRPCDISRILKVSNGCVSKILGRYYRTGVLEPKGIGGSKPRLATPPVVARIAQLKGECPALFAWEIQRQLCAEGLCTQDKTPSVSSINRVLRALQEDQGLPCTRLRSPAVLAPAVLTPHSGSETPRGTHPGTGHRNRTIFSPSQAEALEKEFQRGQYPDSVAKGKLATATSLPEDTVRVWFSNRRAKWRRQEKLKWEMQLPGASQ

For experiment [26], the target named is T5, PAX4 (Homo sapiens, UniProt O43316 9-242).
T5 sequence: T4 sequence with K192R

For another experiment, the target named is MSX2 (Homo sapiens, UniProt P35548 130-214, R199I).
The target of experiment [27] is T6, PAX4 (Homo sapiens, UniProt O43316 9-242, R200Q).
T6 sequence: T4 sequence with K192Q

Experiment [28] concerns the target T7, PAX4 (Homo sapiens, UniProt O43316 9-242, F177V).
T7 sequence: T4 sequence with F169V, K192R

Experiment [29] addresses T8, PAX4 (Homo sapiens, UniProt O43316 9-242, F177Y).
T8 sequence: T4 sequence with F169Y, K192R

Experiment [30] concerns the target T9, PAX4 (Homo sapiens, UniProt O43316 9-242, R227W).
T9 sequence: T4 sequence with K192R, R219W

Experiment [31] deals with T10, NKX2-6 (Homo sapiens, UniProt A6NCS4 118-204, R150C).
T10 sequence: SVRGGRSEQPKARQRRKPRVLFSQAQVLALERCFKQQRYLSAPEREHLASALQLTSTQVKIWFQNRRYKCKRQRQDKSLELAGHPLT

Experiment [32] has as its target ALX4 (Homo sapiens, UniProt Q9H161 200-286).
In experiment [33] the target is ALX4 (Homo sapiens, UniProt Q9H161 200-286, Q225E).
The target of experiment [34] is T11, NKX2-6 (Homo sapiens, UniProt A6NCS4 118-204).
T11 sequence: T10 sequence with C33R

The target of experiment [35] is T12, NKX2-6 (Homo sapiens, UniProt A6NCS4 118-204, F151L).
T12 sequence: T10 sequence with C33R, F34L

Changes are numbered by the printed parent chain.

Sequence of HOXA7 (Homo sapiens, UniProt P31268 116-202) (P31268 116-202): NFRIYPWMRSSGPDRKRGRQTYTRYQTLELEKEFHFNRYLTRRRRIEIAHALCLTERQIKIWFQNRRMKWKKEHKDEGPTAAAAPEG
Sequence of HOXA7 (Homo sapiens, UniProt P31268 116-202, W177C) (P31268 116-202 W177C): as the sequence (P31268 116-202) above, with W62C counted along it
Sequence of ALX3 (Homo sapiens, UniProt O95076 139-225, L168V) (O95076 139-225 L168V): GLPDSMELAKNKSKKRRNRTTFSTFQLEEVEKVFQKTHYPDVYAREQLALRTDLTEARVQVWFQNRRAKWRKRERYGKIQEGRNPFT
Sequence of HOXA2 (Homo sapiens, UniProt O43364 129-215, R185K) (O43364 129-215 R185K): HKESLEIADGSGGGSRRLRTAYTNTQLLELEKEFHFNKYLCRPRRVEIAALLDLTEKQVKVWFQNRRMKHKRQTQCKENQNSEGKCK
Sequence of ALX3 (Homo sapiens, UniProt O95076 139-225) (O95076 139-225): as the sequence (O95076 139-225 L168V) above, with V30L counted along it
Sequence of ALX3 (Homo sapiens, UniProt O95076 139-225, N203Q) (O95076 139-225 N203Q): as the sequence (O95076 139-225 L168V) above, with V30L, N65Q counted along it
Sequence of VAX1 (Homo sapiens, UniProt Q5SQQ9 86-172, T142I) (Q5SQQ9 86-172 T142I): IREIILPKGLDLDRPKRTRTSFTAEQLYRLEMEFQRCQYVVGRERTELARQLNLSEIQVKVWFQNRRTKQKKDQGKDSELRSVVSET
Sequence of VAX1 (Homo sapiens, UniProt Q5SQQ9 86-172) (Q5SQQ9 86-172): as the sequence (Q5SQQ9 86-172 T142I) above, with I57T counted along it
Sequence of ALX3 (Homo sapiens, UniProt O95076 139-225, N203S) (O95076 139-225 N203S): as the sequence (O95076 139-225 L168V) above, with V30L, N65S counted along it
Sequence of VAX1 (Homo sapiens, UniProt Q5SQQ9 86-172, K157R) (Q5SQQ9 86-172 K157R): as the sequence (Q5SQQ9 86-172 T142I) above, with I57T, K72R counted along it
Sequence of ALX3 (Homo sapiens, UniProt O95076 139-225, L168Q) (O95076 139-225 L168Q): as the sequence (O95076 139-225 L168V) above, with V30Q counted along it
Sequence of NKX3-2 (Homo sapiens, UniProt P78367 192-278) (P78367 192-278): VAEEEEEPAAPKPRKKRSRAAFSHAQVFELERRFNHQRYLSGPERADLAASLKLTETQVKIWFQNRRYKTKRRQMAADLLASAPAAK
Sequence of ALX1 (Homo sapiens, UniProt Q15699 118-204, L144R) (Q15699 118-204 L144R): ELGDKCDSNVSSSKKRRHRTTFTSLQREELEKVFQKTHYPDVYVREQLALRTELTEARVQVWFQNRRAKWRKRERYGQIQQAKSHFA
Sequence of HOXA2 (Homo sapiens, UniProt O43364 129-215, R185T) (O43364 129-215 R185T): as the sequence (O43364 129-215 R185K) above, with K57T counted along it
Sequence of ALX1 (Homo sapiens, UniProt Q15699 118-204) (Q15699 118-204): as the sequence (Q15699 118-204 L144R) above, with R27L counted along it
Sequence of HOXA2 (Homo sapiens, UniProt O43364 129-215) (O43364 129-215): as the sequence (O43364 129-215 R185K) above, with K57R counted along it
Sequence of ALX1 (Homo sapiens, UniProt Q15699 118-204, L144V) (Q15699 118-204 L144V): as the sequence (Q15699 118-204 L144R) above, with R27V counted along it
Sequence of ALX4 (Homo sapiens, UniProt Q9H161 200-286) (Q9H161 200-286): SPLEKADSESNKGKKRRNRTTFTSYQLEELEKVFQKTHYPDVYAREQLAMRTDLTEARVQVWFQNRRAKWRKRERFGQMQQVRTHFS
Sequence of ALX4 (Homo sapiens, UniProt Q9H161 200-286, Q225E) (Q9H161 200-286 Q225E): as the sequence (Q9H161 200-286) above, with Q26E counted along it
Sequence of MSX2 (P35548 130-214 R199I): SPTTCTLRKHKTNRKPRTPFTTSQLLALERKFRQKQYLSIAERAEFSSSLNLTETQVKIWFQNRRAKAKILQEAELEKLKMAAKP
Sequence of HOXA2 (Homo sapiens, UniProt O43364 129-215, Y150S) (O43364 129-215 Y150S): as the sequence (O43364 129-215 R185K) above, with Y22S, K57R counted along it
Sequence of NKX3-2 (Homo sapiens, UniProt P78367 192-278, P234S) (P78367 192-278 P234S): as the sequence (P78367 192-278) above, with P43S counted along it
Sequence of HOXB6 (Homo sapiens, UniProt P17509 132-218) (P17509 132-218): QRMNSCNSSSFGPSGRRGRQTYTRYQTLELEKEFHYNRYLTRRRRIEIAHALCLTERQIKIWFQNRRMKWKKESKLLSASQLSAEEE
Sequence of HOXB6 (Homo sapiens, UniProt P17509 132-218, K202E) (P17509 132-218 K202E): as the sequence (P17509 132-218) above, with K71E counted along it

Turning to ATTAGGTG, the binding signal with VENTX [1] is 10.8 upbm affinity estimate (log intensity, higher = more binding, comparable within an allelic series); with VENTX [2], 11.2 upbm affinity estimate (log intensity, higher = more binding, comparable within an allelic series); with HOXA7 [3], 10 upbm affinity estimate (log intensity, higher = more binding, comparable within an allelic series); with VENTX [4], 10.5 upbm affinity estimate (log intensity, higher = more binding, comparable within an allelic series); with HOXA7 [5], 8.8 upbm affinity estimate (log intensity, higher = more binding, comparable within an allelic series).

On to AAACTAAT, for which the binding signal is 11 upbm affinity estimate (log intensity, higher = more binding, comparable within an allelic series) with VENTX [1]; 11.7 upbm affinity estimate (log intensity, higher = more binding, comparable within an allelic series) with VENTX [2]; 11 upbm affinity estimate (log intensity, higher = more binding, comparable within an allelic series) with VENTX [4].

Turning to GTATTAAA, the binding signal with VENTX [1] is 9.94 upbm affinity estimate (log intensity, higher = more binding, comparable within an allelic series); with VENTX [2], 10.3 upbm affinity estimate (log intensity, higher = more binding, comparable within an allelic series).

Regarding CGGCCCCC, the binding signal with VENTX [1] was 8.06 upbm affinity estimate (log intensity, higher = more binding, comparable within an allelic series); with VENTX [2] it was 8.05 upbm affinity estimate (log intensity, higher = more binding, comparable within an allelic series); with HOXA7 [3], 8.26 upbm affinity estimate (log intensity, higher = more binding, comparable within an allelic series); with VENTX [4] it was 8.12 upbm affinity estimate (log intensity, higher = more binding, comparable within an allelic series); in the experiment with HOXA2 [6] it was 7.13 upbm affinity estimate (log intensity, higher = more binding, comparable within an allelic series); in the experiment with ALX1 [7], 6.51 upbm affinity estimate (log intensity, higher = more binding, comparable within an allelic series). Moreover, the binding signal was 7.78 upbm affinity estimate (log intensity, higher = more binding, comparable within an allelic series) in the experiment with ALX3 [8]; 7.78 upbm affinity estimate (log intensity, higher = more binding, comparable within an allelic series) with PITX2; 9.86 upbm affinity estimate (log intensity, higher = more binding, comparable within an allelic series) with HOXA2 [9]; 6.5 upbm affinity estimate (log intensity, higher = more binding, comparable within an allelic series) in the experiment with ALX1 [10]; 7.73 upbm affinity estimate (log intensity, higher = more binding, comparable within an allelic series) with ALX3 [11]; 7.68 upbm affinity estimate (log intensity, higher = more binding, comparable within an allelic series) with ALX3 [12]. For the same sequence, the binding signal with ALX3 [13] is 7.67 upbm affinity estimate (log intensity, higher = more binding, comparable within an allelic series); in the experiment with HOXA2 [14] it was 10.3 upbm affinity estimate (log intensity, higher = more binding, comparable within an allelic series); with HOXA7 [5], 8.35 upbm affinity estimate (log intensity, higher = more binding, comparable within an allelic series); with NKX3-2 [15] it was 10.4 upbm affinity estimate (log intensity, higher = more binding, comparable within an allelic series); with ALX1 [16], 6.49 upbm affinity estimate (log intensity, higher = more binding, comparable within an allelic series); with ALX3 [17], 7.76 upbm affinity estimate (log intensity, higher = more binding, comparable within an allelic series). Further, the binding signal in the experiment with HOXA2 [18] is 7.15 upbm affinity estimate (log intensity, higher = more binding, comparable within an allelic series); in the experiment with NKX3-2 [19], 10.4 upbm affinity estimate (log intensity, higher = more binding, comparable within an allelic series).

Consider GCCCATTA, for which the binding signal with VENTX [1] was 12.1 upbm affinity estimate (log intensity, higher = more binding, comparable within an allelic series); with VENTX [2], 13 upbm affinity estimate (log intensity, higher = more binding, comparable within an allelic series); with HOXA7 [3] it was 11.3 upbm affinity estimate (log intensity, higher = more binding, comparable within an allelic series); in the experiment with VENTX [4], 11.8 upbm affinity estimate (log intensity, higher = more binding, comparable within an allelic series); with HOXB6 [20] it was 9.82 upbm affinity estimate (log intensity, higher = more binding, comparable within an allelic series); with HOXA2 [9] it was 13.1 upbm affinity estimate (log intensity, higher = more binding, comparable within an allelic series). For the same sequence, the binding signal is 12.8 upbm affinity estimate (log intensity, higher = more binding, comparable within an allelic series) with VAX1 [21]; 12.2 upbm affinity estimate (log intensity, higher = more binding, comparable within an allelic series) with VAX1 [22]; 8.75 upbm affinity estimate (log intensity, higher = more binding, comparable within an allelic series) in the experiment with HOXA7 [5]; 12.5 upbm affinity estimate (log intensity, higher = more binding, comparable within an allelic series) with VAX1 [23]; 11.8 upbm affinity estimate (log intensity, higher = more binding, comparable within an allelic series) in the experiment with HOXB6 [24].

As to ACCGATTA, the binding signal with VENTX [1] is 11.5 upbm affinity estimate (log intensity, higher = more binding, comparable within an allelic series); with VENTX [2], 12.9 upbm affinity estimate (log intensity, higher = more binding, comparable within an allelic series); in the experiment with VENTX [4], 11.5 upbm affinity estimate (log intensity, higher = more binding, comparable within an allelic series).

For ACCAATCA, the binding signal with VENTX [1] is 9.98 upbm affinity estimate (log intensity, higher = more binding, comparable within an allelic series); with VENTX [2], 10.7 upbm affinity estimate (log intensity, higher = more binding, comparable within an allelic series); with PAX4 [25], 10.5 upbm affinity estimate (log intensity, higher = more binding, comparable within an allelic series); in the experiment with PAX4 [26], 10.6 upbm affinity estimate (log intensity, higher = more binding, comparable within an allelic series); in the experiment with MSX2, 10.9 upbm affinity estimate (log intensity, higher = more binding, comparable within an allelic series); with PAX4 [27] it was 10.7 upbm affinity estimate (log intensity, higher = more binding, comparable within an allelic series). Further, the binding signal was 9.96 upbm affinity estimate (log intensity, higher = more binding, comparable within an allelic series) with PAX4 [28]; 10.1 upbm affinity estimate (log intensity, higher = more binding, comparable within an allelic series) in the experiment with PAX4 [29]; 10 upbm affinity estimate (log intensity, higher = more binding, comparable within an allelic series) in the experiment with PAX4 [30].

CGGCCCCA: the binding signal in the experiment with VENTX [1] was 8.18 upbm affinity estimate (log intensity, higher = more binding, comparable within an allelic series); with VENTX [2], 8.34 upbm affinity estimate (log intensity, higher = more binding, comparable within an allelic series); in the experiment with PAX4 [25], 9.24 upbm affinity estimate (log intensity, higher = more binding, comparable within an allelic series); with VENTX [4], 8.08 upbm affinity estimate (log intensity, higher = more binding, comparable within an allelic series); with PAX4 [26], 9.19 upbm affinity estimate (log intensity, higher = more binding, comparable within an allelic series); with NKX2-6 [31], 9.36 upbm affinity estimate (log intensity, higher = more binding, comparable within an allelic series). Further, the binding signal in the experiment with PAX4 [27] is 9.28 upbm affinity estimate (log intensity, higher = more binding, comparable within an allelic series); with PAX4 [28], 9.21 upbm affinity estimate (log intensity, higher = more binding, comparable within an allelic series); with PAX4 [29] it was 9.24 upbm affinity estimate (log intensity, higher = more binding, comparable within an allelic series); in the experiment with PAX4 [30], 9.25 upbm affinity estimate (log intensity, higher = more binding, comparable within an allelic series).

Turning to CGCCTGCC, the binding signal with VENTX [1] was 8.19 upbm affinity estimate (log intensity, higher = more binding, comparable within an allelic series); in the experiment with VENTX [2] it was 8.35 upbm affinity estimate (log intensity, higher = more binding, comparable within an allelic series); with ALX4 [32] it was 7.81 upbm affinity estimate (log intensity, higher = more binding, comparable within an allelic series); with VENTX [4], 8.31 upbm affinity estimate (log intensity, higher = more binding, comparable within an allelic series); in the experiment with ALX4 [33], 8.15 upbm affinity estimate (log intensity, higher = more binding, comparable within an allelic series); in the experiment with NKX2-6 [31], 9.32 upbm affinity estimate (log intensity, higher = more binding, comparable within an allelic series). In addition, the binding signal in the experiment with ALX3 [8] was 7.68 upbm affinity estimate (log intensity, higher = more binding, comparable within an allelic series); with NKX2-6 [34] it was 9.1 upbm affinity estimate (log intensity, higher = more binding, comparable within an allelic series); with ALX3 [11], 7.56 upbm affinity estimate (log intensity, higher = more binding, comparable within an allelic series); with VAX1 [21], 7.07 upbm affinity estimate (log intensity, higher = more binding, comparable within an allelic series); with ALX3 [12], 7.74 upbm affinity estimate (log intensity, higher = more binding, comparable within an allelic series); with NKX2-6 [35], 9.19 upbm affinity estimate (log intensity, higher = more binding, comparable within an allelic series). For the same sequence, the binding signal in the experiment with ALX3 [13] was 7.77 upbm affinity estimate (log intensity, higher = more binding, comparable within an allelic series); with VAX1 [22], 7.24 upbm affinity estimate (log intensity, higher = more binding, comparable within an allelic series); with ALX3 [17], 7.7 upbm affinity estimate (log intensity, higher = more binding, comparable within an allelic series); with VAX1 [23] it was 7.15 upbm affinity estimate (log intensity, higher = more binding, comparable within an allelic series).
